Assay results taken from PubChem BioAssay AID1159580 (chemical genetic matrix, 2015).
The campaign covered roughly 5,500 compounds. About 2,000 (36%) were called active. Another 18% or so got no clear call; they are omitted. Cut-off read from the data, not from the text of the source: active = normalized growth mostly below about 0.91 (no sharp cut-off); inconclusive = no clear call, values can overlap the other calls; inactive = mostly above about 0.92. The list shows a part of the results.

Experiment: chemical genetic growth profiling, strain panel (AID 1159580);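 note: tested at 20 µM; growth read once vehicle control cultures reached saturation at 30 °C; 1 = growth at the plate median or of vehicle wells; lower values mean less growth of the strain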
Conditions: growth OD

Measured: normalized growth

C=C1c2cccc(O)c2C(O)=C2C(=O)[C@]3(O)C(O)=C(C(N)=O)C(=O)[C@@H](N(C)C)[C@@H]3[C@@H](O)[C@H]12
inactive: S. cerevisiae deletion strains, locus YJR075W, strain HOC1, stronger effect = lower value 0.992 | S. cerevisiae deletion strains, locus YKL009W, strain mrt4, stronger effect = lower value 1.03 | S. cerevisiae deletion strains, locus YKL068W, stronger effect = lower value 0.989 | S. cerevisiae deletion strains, locus YKL085W, strain MDH1 (second series), stronger effect = lower value 0.978 | S. cerevisiae deletion strains, locus YKL085W, strain MDH1, stronger effect = lower value 0.978 | S. cerevisiae deletion strains, locus YKL160W, strain elf1, stronger effect = lower value 1.02 | S. cerevisiae deletion strains, locus YKL190W, strain CNB1, stronger effect = lower value 0.992 | S. cerevisiae deletion strains, locus YKR001C, strain vps1, stronger effect = lower value 0.961 | S. cerevisiae deletion strains, locus YKR026C, strain gcn3, stronger effect = lower value 0.994 | S. cerevisiae deletion strains, locus YLL001W, strain dnm1, stronger effect = lower value 1.01 | S. cerevisiae deletion strains, locus YLL026W, stronger effect = lower value 1.02 | S. cerevisiae deletion strains, locus YLL041C, strain sdh2, stronger effect = lower value 1.02 | S. cerevisiae deletion strains, locus YLR027C, strain aat2, stronger effect = lower value 1.01 | S. cerevisiae deletion strains, locus YLR039C, strain RIC1, stronger effect = lower value 0.94 | S. cerevisiae deletion strains, locus YLR058C, strain SHM2, stronger effect = lower value 0.975 | S. cerevisiae deletion strains, locus YLR102C, strain apc9, stronger effect = lower value 1 | S. cerevisiae deletion strains, locus YLR113W, strain HOG1, stronger effect = lower value 0.986 | S. cerevisiae deletion strains, locus YLR221C, strain rsa3, stronger effect = lower value 0.996 | S. cerevisiae deletion strains, locus YLR258W, strain gsy2, stronger effect = lower value 1 | S. cerevisiae deletion strains, locus YLR262C, strain YPT6 (second series), stronger effect = lower value 1.01 | S. cerevisiae deletion strains, locus YLR262C, strain YPT6, stronger effect = lower value 0.967 | S. cerevisiae deletion strains, locus YLR268W, strain sec22, stronger effect = lower value 0.905 | S. cerevisiae deletion strains, locus YLR320W, strain mms22, stronger effect = lower value 1.01 | S. cerevisiae deletion strains, locus YLR330W, strain CHS5, stronger effect = lower value 0.969 | S. cerevisiae deletion strains, locus YLR342W, strain FKS1 (second series), stronger effect = lower value 0.979 | S. cerevisiae deletion strains, locus YLR342W, strain FKS1, stronger effect = lower value 1.01 | S. cerevisiae deletion strains, locus YLR357W, strain rsc2, stronger effect = lower value 1.01 | S. cerevisiae deletion strains, locus YLR370C, strain arc18, stronger effect = lower value 1.02 | S. cerevisiae deletion strains, locus YLR371W, strain rom2, stronger effect = lower value 0.991 | S. cerevisiae deletion strains, locus YLR384C, strain iki3, stronger effect = lower value 1.03 | S. cerevisiae deletion strains, locus YLR418C, strain cdc73, stronger effect = lower value 0.972 | S. cerevisiae deletion strains, locus YML016C, strain PPZ1, stronger effect = lower value 0.979 | S. cerevisiae deletion strains, locus YML032C, strain rad52, stronger effect = lower value 0.959 | S. cerevisiae deletion strains, locus YML120C, strain ndi1, stronger effect = lower value 1.01 | S. cerevisiae deletion strains, locus YML124C, strain tub3, stronger effect = lower value 0.991 | S. cerevisiae deletion strains, locus YMR058W, strain fet3, stronger effect = lower value 0.986 | S. cerevisiae deletion strains, locus YMR078C, strain ctf18, stronger effect = lower value 1 | S. cerevisiae deletion strains, locus YMR125W, strain sto1, stronger effect = lower value 0.998 | S. cerevisiae deletion strains, locus YMR129W, stronger effect = lower value 0.998 | S. cerevisiae deletion strains, locus YMR205C, strain PFK2, stronger effect = lower value 1.02 | S. cerevisiae deletion strains, locus YMR223W, strain ubp8, stronger effect = lower value 0.992 | S. cerevisiae deletion strains, locus YMR231W, strain pep5, stronger effect = lower value 1.01 | S. cerevisiae deletion strains, locus YMR263W, strain SAP30, stronger effect = lower value 0.976 | S. cerevisiae deletion strains, locus YMR307W, strain GAS1, stronger effect = lower value 1.02 | S. cerevisiae deletion strains, locus YNL067W, strain RPL9B, stronger effect = lower value 0.95 | S. cerevisiae deletion strains, locus YNL071W, strain lat1, stronger effect = lower value 1.03 | S. cerevisiae deletion strains, locus YNL128W, strain TEP1, stronger effect = lower value 0.976 | S. cerevisiae deletion strains, locus YNL153C, strain GIM3, stronger effect = lower value 0.925 | S. cerevisiae deletion strains, locus YNL183C, strain NPR1, stronger effect = lower value 0.922 | S. cerevisiae deletion strains, locus YNL209W, strain ssb2, stronger effect = lower value 1.01 | S. cerevisiae deletion strains, locus YNL233W, strain BNI4, stronger effect = lower value 0.965 | S. cerevisiae deletion strains, locus YNL248C, strain rpa49, stronger effect = lower value 1.06 | S. cerevisiae deletion strains, locus YNL250W, strain rad50, stronger effect = lower value 0.987 | S. cerevisiae deletion strains, locus YNL271C, strain bni1, stronger effect = lower value 0.954 | S. cerevisiae deletion strains, locus YNL298W, strain CLA4, stronger effect = lower value 0.981 | S. cerevisiae deletion strains, locus YNL307C, strain MCK1, stronger effect = lower value 1 | S. cerevisiae deletion strains, locus YNL322C, strain KRE1 (second series), stronger effect = lower value 1.01 | S. cerevisiae deletion strains, locus YNL322C, strain KRE1, stronger effect = lower value 0.991 | S. cerevisiae deletion strains, locus YNR049C, strain mso1, stronger effect = lower value 1.04 | S. cerevisiae deletion strains, locus YNR052C, strain pop2, stronger effect = lower value 0.982 | S. cerevisiae deletion strains, locus YOL006C, strain TOP1, stronger effect = lower value 0.891 | S. cerevisiae deletion strains, locus YOL012C, strain htz1 0.75 | S. cerevisiae deletion strains, locus YOL147C, strain pex11, stronger effect = lower value 0.995 | S. cerevisiae deletion strains, locus YOR001W, strain rrp6, stronger effect = lower value 1.04 | S. cerevisiae deletion strains, locus YOR061W, strain CKA2, stronger effect = lower value 0.979 | S. cerevisiae deletion strains, locus YOR069W, strain VPS5, stronger effect = lower value 1 | S. cerevisiae deletion strains, locus YOR070C, strain gyp1, stronger effect = lower value 1 | S. cerevisiae deletion strains, locus YOR080W, strain dia2, stronger effect = lower value 1.02 | S. cerevisiae deletion strains, locus YOR083W, strain WHI5, stronger effect = lower value 1.01 | S. cerevisiae deletion strains, locus YOR106W, strain vam3, stronger effect = lower value 1.01 | S. cerevisiae deletion strains, locus YOR136W, strain idh2, stronger effect = lower value 1 | S. cerevisiae deletion strains, locus YOR144C, strain elg1, stronger effect = lower value 1 | S. cerevisiae deletion strains, locus YOR184W, strain ser1, stronger effect = lower value 0.98 | S. cerevisiae deletion strains, locus YOR231W, strain MKK1, stronger effect = lower value 0.964 | S. cerevisiae deletion strains, locus YOR265W, strain rbl2, stronger effect = lower value 1.01 | S. cerevisiae deletion strains, locus YOR270C, strain vph1, stronger effect = lower value 1 | S. cerevisiae deletion strains, locus YOR290C, strain snf2, stronger effect = lower value 0.998 | S. cerevisiae deletion strains, locus YOR316C, strain cot1, stronger effect = lower value 0.988 | S. cerevisiae deletion strains, locus YPL051W, strain arl3, stronger effect = lower value 1 | S. cerevisiae deletion strains, locus YPL055C, strain LGE1, stronger effect = lower value 0.951 | S. cerevisiae deletion strains, locus YPL078C, strain atp4, stronger effect = lower value 1.03 | S. cerevisiae deletion strains, locus YPL106C, strain sse1, stronger effect = lower value 0.995 | S. cerevisiae deletion strains, locus YPL240C, strain hsp82, stronger effect = lower value 1.01 | S. cerevisiae deletion strains, locus YPL241C, strain CIN2, stronger effect = lower value 0.998 | S. cerevisiae deletion strains, locus YPL256C, strain CLN2, stronger effect = lower value 0.964 | S. cerevisiae deletion strains, locus YPR119W, strain clb2, stronger effect = lower value 0.994 | S. cerevisiae deletion strains, locus YPR141C, strain kar3, stronger effect = lower value 0.981 | S. cerevisiae deletion strains, locus YPR163C, strain tif3, stronger effect = lower value 0.992 | S. cerevisiae deletion strains, locus YPR167C, strain met16, stronger effect = lower value 0.983 | S. cerevisiae deletion strains, strain wtn01, stronger effect = lower value 0.932 | S. cerevisiae strains, strain wild type, stronger effect = lower value 0.969
